Screening data deposited in PubChem BioAssay by National Center for Advancing Translational Sciences (NCATS).
LASV entry inh – Lassa virus entry inhibition. Lassa virus pseudotype entry inhibition, cell reporter. Potency, µM (titrated, usually from 37.9 µM), without a hit: at the top dose activity change, negative = inhibition, actives largely listed as inhibitors. hit rate 1.2% among 300,000. AID 540256; calls by dose curve; tested in HEK293 cells; further: potency means the concentration at half of the fitted maximal effect; nearly all actives have a fitted effect of over 50% in size
HCV inh – inhibitors of hepatitis C virus infection; Huh7.5.1 HCVcc-Cre infection, luciferase reporter, 44 h; Potency, µM (top dose mostly 41.8 µM), without a hit: at the highest dose activity change, negative = inhibition, usual class: inhibitors; hit rate 3.4% among 340,000; AID 651820; active means well fitted inhibition curve with a large enough effect; inconclusive means small, poorly fitted or top-dose-only effect, or another doubt; inactive means no such curve, though single readings can be large or run the other way; further: potency means the concentration at half of the fitted maximal effect
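Infectious HCVcc-Cre (~0.5 moi) was added to cells just after compound, with cells seeded 4 h earlier at 1,000 per well. Luciferase activity after 44 h culture reported infection; substrate was incubated 15 min at room temperature before reading.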
HCMV antiviral – human cytomegalovirus inhibition; hit rate 4.5% among 410,000; HFF cells, HCMV-luciferase reporter, 72 h; stronger effect = lower value; activity change, negative = inhibition, % at 57.5 µM; in the data active means activity change below about -60%; inconclusive means no clear call, values can overlap the other calls; inactive means above about -39%
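After 16 h attachment at 37C, HFF cells received test compound and HCMV-luciferase (1 PFU/cell); reporter luminescence read 72 h later, data normalized against buffer-only and known inhibitor Salinomycin.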
FMDV antiviral – foot and mouth disease virus antiviral activity | Potency, µM (series often up to 57.9 µM), for the others: at the highest dose activity change, negative = inhibition, actives largely listed as inhibitors | FMDV antiviral cell-based qHTS | hit rate 1.2% among 410,000; calls by dose curve; tested in HEK293T cells; further: read-out not given here; potency means the concentration at half of the fitted maximal effect; nearly all actives have a fitted effect of over 45% in size
Marburg entry inh – Marburg virus entry inhibition; Marburg virus pseudotyped entry inhibition, cell reporter; Potency, µM (doses to about 37.8 µM), without a hit: top-dose activity change, negative = inhibition, most hits filed as inhibitors; hit rate 1.8% among 300,000; calls by dose curve; tested in HEK293 cells; further: potency means the concentration at half of the fitted maximal effect
* hit, by the source's call; ? = inconclusive; nt = not tested or not shown; [ ] = dose if it differs, or a comment. This is a sample that favours compounds with a hit; in the whole collection about 7.9% have one here. On the % scale 0 is the no-effect control and ±100 the full control effect.

SMILES | LASV entry inh | HCV inh | HCMV antiviral | FMDV antiviral | Marburg entry inh
O=C(O)c1cccc(N2C(=O)C=CC2=O)c1 | nt | nt | -17 | -14% | nt
O=S(=O)(c1ccc(OCC(O)CNC23CC4CC(CC(C4)C2)C3)c(Cl)c1)N1CCOCC1 (stereo unspecified) | -3%[46.1 µM] | ? | -12 | -1% | 2µM*
CC(C)(C)c1ccc(O[C@@H]2[C@H](O)CO[C@H]2/C=C/C#Cc2ccccc2)cc1 | nt | nt | nt | nt | -9%[14.2 µM]
COc1ccnc(Oc2cccc(C(F)(F)F)c2)c1C(=O)N/C=N/OCc1ccccc1F | ? | 11µM* | -11 | ? | ?
O=C(CSc1oc(-c2ccco2)nc1S(=O)(=O)c1ccccc1)NCC1CCCO1 (stereo unspecified) | 22% | 1% | -35 | 2% | ?
Clc1ccc(-c2c[n+](Cc3ccc(Cl)cc3Cl)c3n2CCCCC3)cc1 | nt | -22% | -102* | -13% | nt
CCOC(=O)CCNC(=O)N1CCC(CCOc2ccccc2)(C(=O)OCC)CC1 | nt | 2% | -3 | -7% | nt
O=C(NCc1ccccc1F)[C@H]1[C@H](CO)[C@H]2Cn3c(cccc3=O)[C@H]2N1CC1CC1 | nt | nt | 3 | nt | nt
O=C1C=CC(=NN=C(c2ccccc2)c2ccccc2)C=C1 | nt | nt | -80* | 3% | nt
Cn1nc(C(C)(C)C)cc1C(=O)N1CCCCC1c1cc(C(=O)NCc2ccccc2)no1 (stereo unspecified) | nt | nt | -31 | ? | nt
CCCNC(=O)c1cc2c3ccccc3n(C)c2s1 | ? | ? | 76 | 4% | -22%
CC(C)CN1C(=O)c2ccc(C(=O)Nc3ccncc3)cc2C1=O | 10% | 6% | -31 | 13µM* | 3%
Cc1c(Br)c([N+](=O)[O-])nn1C(C)C(=O)N1CCCc2ccccc21 (stereo unspecified) | -14% | 12% | -24 | nt | -5%
COc1cc(-c2noc(-c3ccccc3C(=O)NCc3ccco3)n2)cc(OC)c1OC | ? | 11µM* | 8 | ? | ?
COc1ccc2c(c1)CC/C=C(/c1ccccc1)CCO2 | nt | nt | -8 | nt | nt
COC(=O)c1cc(OC)c(OC)cc1NCC(=O)Nc1cccc(C(F)(F)F)c1 | -11% | ? | ? | ? | 10µM*
COc1cccc(OC)c1CN1CCC2(CCC(CNC(=O)c3ccccc3)O2)CC1 (stereo unspecified) | nt | nt | nt | -11% | nt
Cc1cc(NCCN2CCOCC2)c2ccc3ccccc3c2n1 | nt | -18% | -69* | 4% | nt
CCOc1ccc(S(=O)(=O)Nc2cccc(OC)c2)cc1 | -16% | 10µM* | ? | 44% | ?
COc1ccccc1-c1noc(-c2ccccc2C(=O)NCc2ccco2)n1 | -12%[46.1 µM] | 0% | 5 | 0% | ?
O=C1C=Cc2cccc3ccc(O)c1c23 | -3%[46.1 µM] | ? | -68* | 9% | -18%[46.1 µM]
O=C(c1ccco1)n1nc(-c2ccccc2)nc1NCc1ccc(F)cc1 | -4%[46.1 µM] | nt | 6 | 16% | ?
CC(Sc1ncc(S(=O)(=O)c2ccc(C(C)C)cc2)c(N)n1)C(=O)Nc1ccccc1 (stereo unspecified) | ? | nt | -74* | ? | nt
COc1cc(-c2cc3n(C)c(C)c(CCC(=O)NCc4ccccc4)c(=O)n3n2)cc(OC)c1OC | 18%[46.1 µM] | nt | 73 | 1% | nt
CCNc1ncc2nc(-c3cc(F)cc(F)c3)c(=O)n(Cc3ccc(F)cc3)c2n1 | nt | nt | nt | -3% | nt
SMILES | LASV entry inh | HCV inh | HCMV antiviral | FMDV antiviral | Marburg entry inh
NC(N)=N/N=C/c1ccc(OCc2ccccc2)cc1 | 2% | ? | -96* | nt | ?
CCC(C(=O)Nc1ccccc1OC)n1nc(C)c2sc3ccccc3c2c1=O (stereo unspecified) | 4%[46.1 µM] | nt | 3 | -20% | 19%[46.1 µM]
Cn1nc(C(=O)Nc2ccc(S(=O)(=O)N3CCCCC3)cc2)c2ccccc2c1=O | -20% | -10% | 13 | -21% | ?
COC(=O)c1ccc(NC(=O)CSCc2ccccc2)cc1 | 14% | -2% | nt | 15% | ?
Cc1ccc(N2CC(c3nnc(Cc4ccc(Cl)cc4)o3)CC2=O)cc1 (stereo unspecified) | -1%[46.1 µM] | nt | 6 | 5% | -24%[46.1 µM]
COc1ccc2c(c1)c(CC(=O)Nc1ccccc1OC)c(C)n2C(=O)c1ccc(Cl)cc1 | -15% | ? | -13 | -18% | ?
CCCOCc1cc(CN2CCN(c3cccc(Cl)c3)CC2)c(O)c2ncccc12 | ? | nt | -97* | -23% | ?
N#Cc1c(C(F)(F)F)cc(-c2ccccc2)nc1SCCN1CCOCC1 | -26% | 7.9µM* | 112 | nt | ?
O=C(Nc1nc(-c2ccc3c(c2)OCCO3)cs1)c1ccc(S(=O)(=O)N2CCCCC2)cc1 | ? | ? | -100* | nt | ?
COc1ccc(-c2csc(N(CCCN(C)C)C(=O)c3ccccc3Cl)n2)cc1 | ? | ? | -37 | 20% | 5.6µM*
O=C1O/C(=C\c2ccccc2)c2ccccc21 | 10% | 12% | -36 | 57% | -2%
COc1ccc(-c2csc(N(CCCN(C)C)C(=O)c3ccccc3F)n2)cc1 | nt | ? | -11 | 22% | nt
Cc1cc(C)cc(NC(=O)CSCc2cc(=O)c3cc(Cl)ccc3[nH]2)c1 | -28%[46.1 µM] | nt | 3 | 3% | nt
O=C(Nc1ccccc1OC(F)F)c1ccn2ccnc2n1 | nt | nt | 9 | nt | nt
O=C(c1ccccc1)N1CCc2cc(CNS(=O)(=O)c3ccccc3Cl)ccc21 | ? | nt | -78* | ? | nt
COC(=O)[C@@H](Cc1ccc(O)cc1)NC(=O)[C@H]1CCC(=O)N1C(=O)OCc1ccccc1 | nt | 0% | 15 | -9% | nt
O=C(COc1cccnc1[N+](=O)[O-])NCCc1ccc(Cl)cc1Cl | -20%[46.1 µM] | 8% | -64* | -8% | -1%[46.1 µM]
COc1ccc2cc([C@H](C#N)C3CCCC3)ccc2c1 | nt | nt | -9 | nt | nt
CCOC(=O)c1c(NC(=O)CN2CCCc3ccccc32)sc(C)c1C | -19% | 3.2µM* | -36 | -22% | ?
COc1ccc(N2C(=O)CC(Sc3ncn[nH]3)C2=O)c(OC)c1 (stereo unspecified) | 2% | 16µM* | -98* | 5% | 20%
COc1ccccc1/C=C(\NC(=O)c1ccc(OC)c(OC)c1)C(=O)Nc1ccc([N+](=O)[O-])cc1 | 3% | -17% | -22 | -5% | 3%
CCNC(=O)C1(C)CCCN(Cc2csc3ccccc23)C1 (stereo unspecified) | nt | nt | 2 | -19% | nt
C(=N\Nc1nc2ccccc2[nH]1)/c1ccccn1 | nt | -2% | -100* | 10µM* | nt
Cc1ccc(C)c(Nc2ccc3nonc3c2[N+](=O)[O-])c1 | nt | -4% | -87* | -24% | nt
